This is a sample that favours compounds with a hit; in the whole collection about 10% have one here.
GPT2 inh: inhibitors of human GPT2 alanine aminotransferase; Recombinant GPT2, coupled pyruvate oxidase/HRP Amplex Red fluorescence; Potency, µM (highest dose often 57.7 µM), inactives show at the top dose activity change, negative = inhibition, usual class: inhibitors; Q8TD30; AID 1671188; 100,000 compounds, 0.25% hits; note: % is set by controls: 0 for no effect and ±100 for the full control effect; nearly all actives have a fitted effect of over 60% in size
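Inhibition is scored from Amplex Red fluorescence generated when pyruvate oxidase and HRP act on pyruvate released by GPT2. Reactions contain 10ng/uL enzyme, 250uM a-KG and 2mM L-alanine and run 30 min at room temperature.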
HEK293 tox: kills HEK 293 cells | Potency, µM (doses to about 115 µM), inactives show top-dose activity change, negative = cytotoxicity, usual class: inhibitors | 94,000 compounds, 6.6% hits | AID 1345083 | HEK 293 viability, ATP luminescence (CellTiter-Glo), 48-72 h; note: % is set by controls: 0 for no effect and ±100 for the full control effect; nearly all actives have a fitted effect of over 60% in size
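CellTiter-Glo luminescence (cellular ATP) was read after 48 or 72 hr of compound exposure at 37 degree Celsius. Cells were HEK 293 plated at 250 cells/well.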
hNpr1 antagonist: human Npr1 receptor antagonism. 76,000 compounds, 1.6% hits. P16066. HEK293 hNpr1 GloSensor cGMP, ANP-stimulated luminescence. Potency, µM (highest dose often 46.3 µM), for inactives: at the highest dose activity change, negative = inhibition, usual class: inhibitors; calls by dose curve; note: % is set by controls: 0 for no effect and ±100 for the full control effect; nearly all actives have a fitted effect of over 60% in size
Target sequence (P16066 whole entry, looked up): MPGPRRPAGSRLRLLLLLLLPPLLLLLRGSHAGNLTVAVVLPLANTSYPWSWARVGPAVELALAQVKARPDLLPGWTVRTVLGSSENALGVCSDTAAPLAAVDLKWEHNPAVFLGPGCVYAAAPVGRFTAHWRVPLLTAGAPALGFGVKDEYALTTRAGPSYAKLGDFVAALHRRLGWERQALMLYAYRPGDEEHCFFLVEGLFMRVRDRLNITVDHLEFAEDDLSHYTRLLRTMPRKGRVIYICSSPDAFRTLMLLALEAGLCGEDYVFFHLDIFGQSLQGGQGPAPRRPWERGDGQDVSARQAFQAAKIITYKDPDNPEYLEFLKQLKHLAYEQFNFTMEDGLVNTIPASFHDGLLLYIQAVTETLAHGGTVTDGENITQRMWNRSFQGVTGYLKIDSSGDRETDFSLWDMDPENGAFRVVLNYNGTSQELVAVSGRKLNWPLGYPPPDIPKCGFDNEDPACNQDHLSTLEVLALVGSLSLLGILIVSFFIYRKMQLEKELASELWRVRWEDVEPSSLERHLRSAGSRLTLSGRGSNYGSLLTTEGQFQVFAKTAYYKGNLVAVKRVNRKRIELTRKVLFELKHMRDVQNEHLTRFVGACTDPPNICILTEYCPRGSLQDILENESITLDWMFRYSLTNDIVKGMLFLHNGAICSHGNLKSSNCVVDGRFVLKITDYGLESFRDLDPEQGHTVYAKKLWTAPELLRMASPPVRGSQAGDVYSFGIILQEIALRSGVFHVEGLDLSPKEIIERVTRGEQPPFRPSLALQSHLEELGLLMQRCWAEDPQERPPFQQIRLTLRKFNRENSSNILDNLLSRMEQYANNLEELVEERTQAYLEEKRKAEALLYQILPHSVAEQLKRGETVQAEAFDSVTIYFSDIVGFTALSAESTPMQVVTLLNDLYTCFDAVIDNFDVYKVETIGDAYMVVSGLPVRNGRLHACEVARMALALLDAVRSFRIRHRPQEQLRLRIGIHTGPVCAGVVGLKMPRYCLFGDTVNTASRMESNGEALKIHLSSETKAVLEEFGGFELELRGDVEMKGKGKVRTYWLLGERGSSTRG
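Compound pre-incubated 30 min at room temperature on GloSensor-loaded HEK293 cells stably carrying hNpr1 and the pGS-40F cGMP biosensor. Stimulation uses hNppA at 0.1 nM final; luminescence is taken at baseline and 20 min post-agonist.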
3T3 cytotox: NIH 3T3 cell cytotoxicity; 94,000 compounds, 4.3% hits; Potency, µM (series often up to 96.7 µM), for the others: at the highest dose activity change, negative = cytotoxicity, usual class: inhibitors; NIH 3T3 viability, CellTiter-Glo ATP luminescence, 48-72 h; AID 1345082; note: % is set by controls: 0 for no effect and ±100 for the full control effect; nearly all actives have a fitted effect of over 55% in size
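Cytotoxicity is measured as loss of cellular ATP: NIH 3T3 cells (400/well) are exposed to compound for 48 or 72 hr at 37 °C, then CellTiter-Glo luminescence is imaged after 10 min at room temperature.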
FLuc inh: blocks purified firefly luciferase enzyme activity | purified P. pyralis luciferase, luminescence, biochemical | Potency, µM (titrated, usually from 115 µM), actives largely listed as inhibitors | 76,000 compounds, 2.5% hits | P08659; note: % is set by controls: 0 for no effect and ±100 for the full control effect; nearly all actives have a fitted effect of over 65% in size
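Purified 10nM P. pyralis luciferase with 10uM D-luciferin and 10uM ATP in 50mM Tris acetate pH 7.5, 10mM Mg acetate, 0.01% Tween-20, 0.05% BSA. qHTS titration; luminescence read by CCD imager.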
NPR1 antag cnf: confirmation of human Npr1 natriuretic peptide receptor antagonists; shares compounds with hNpr1 antagonist; HEK293 hNpr1 cGMP GloSensor luminescence, ANP-stimulated; Potency, µM (doses to about 57.6 µM), inactives show at the top dose activity change, negative = inhibition, hits mostly inhibitors; 1,400 compounds, 76% hits; AID 1347044; calls by dose curve; note: nearly all actives have a fitted effect of over 70% in size
Npr2 selectivity: selectivity test of Npr1 antagonists against human Npr2 | Potency, µM (top dose mostly 57.6 µM), for inactives: at the highest dose activity change, negative = inhibition, actives largely listed as inhibitors | HEK293 hNpr2 GloSensor cGMP luminescence, CNP-stimulated | 1,400 compounds, 67% hits | shares compounds with hNpr1 antagonist; calls by dose curve; note: nearly all actives have a fitted effect of over 70% in size
FLuc counter: counter-screen for Npr1 antagonists: firefly luciferase inhibitors. shares compounds with hNpr1 antagonist. Potency, µM (titrated, usually from 57.6 µM), without a hit: at the highest dose activity change, negative = inhibition, actives largely listed as inhibitors. AID 1347047. 1,400 compounds, 0.7% hits. purified FLuc enzyme, luminescence, Km substrate; note: series mostly up to about 58 µM; 0% is about no effect
GloSensor ctrl: reduces cGMP signal in GloSensor control cells | shares compounds with hNpr1 antagonist | HEK293 GloSensor cGMP, SNP-stimulated, luminescence | 1,400 compounds, 69% hits | AID 1347051 | Potency, µM (highest dose often 57.6 µM), inactives show at the highest dose activity change, negative = inhibition, actives largely listed as inhibitors; calls by dose curve; note: % is set by controls: 0 for no effect and ±100 for the full control effect; nearly all actives have a fitted effect of over 70% in size
The depositor's hits bear a star; i = inactive; ? = inconclusive; nt = no result shown; [ ] = remark or other dose. Unless noted, calls come from the whole dose curve; as a rule, active = well fitted curve in the direction sought with a large enough effect; inconclusive = small, poorly fitted or top-dose-only effect, or another doubt; inactive = no such curve, though single readings can be large; an effect the other way counts as inactive or inconclusive. Potency is the fitted concentration of half-maximal effect.

SMILES	GPT2 inh	HEK293 tox	hNpr1 antagonist	3T3 cytotox	FLuc inh	NPR1 antag cnf	Npr2 selectivity	FLuc counter	GloSensor ctrl
Cc1ccc(Nc2ccnc(N3CCN(C(=O)c4cccc(Cl)c4)CC3)n2)cc1	i	?	nt	?	nt	nt	nt	nt	nt
O=C(NCc1ccccc1)c1nc2c(o1)CCN(Cc1ccc(F)cc1F)CC2	-1%[88.5 µM]	100µM*	25µM*	71µM*	i	40µM*	35µM*	1%[86.2 µM]	40µM*
O=C(Nc1ccc(F)cc1)c1cc2n(n1)CC(c1ccc(Br)cc1)OC2 (centres undefined)	i	?	11µM*	?	i	?	?	0%	?
C#CCNC(=O)C1CCCN(Cc2cccc(-c3cccs3)c2)C1 (centres undefined)	i	?	nt	?	nt	nt	nt	nt	nt
O=C(Nc1ccccc1)c1cnc2c(c1)N(C(=O)Cc1ccc(O)cc1)CCC2	2%[88.5 µM]	?	28µM*	-17%[138 µM]	i	35µM*	35µM*	-3%[86.2 µM]	35µM*
c1csc(-c2ccnc(N[C@H]3CO[C@H]4[C@@H]3OC[C@@H]4NCC3CCCCC3)n2)c1	-19%[88.5 µM]	?	7.9µM*	32µM*	i	11µM*	18µM*	1%[86.2 µM]	9.9µM*
COC(=O)CNC(=O)c1nc2cccnc2n(-c2ccc(OC)cc2)c1=O	i	-4%	nt	-15%	nt	nt	nt	nt	nt
CCCN1CCCC12Cc1ccccc1CN(C(C)=O)C2 (centres undefined)	1%[88.5 µM]	?	nt	?	nt	nt	nt	nt	nt
Cc1ccccc1-c1cc(O)c2c(c1)CNCCO2	i	-29%	0%	-24%	i	nt	nt	nt	nt
O=C(c1nc2cccnc2n(C2CCCC2)c1=O)N1CCN(C(=O)C2CC2)CC1	-10%	i	nt	-12%	nt	nt	nt	nt	nt
COCCN(C)C(=O)c1ccc2c(c1)C1(CCN(CC3CC3)C1)CN2Cc1ccccc1 (centres undefined)	-11%[88.5 µM]	?	0%[70.6 µM]	?	i	nt	nt	nt	nt
COc1ccc(CN2CCc3nc(C(=O)Nc4ccc(Cl)cc4)oc3CC2)cc1OC	-10%	?	6.3µM*	?	i	9.7µM*	11µM*	0%	7.7µM*
COc1ccc(Cl)cc1NC(=O)Cn1c(N2CCC(C)CC2)nc(C)cc1=O	-19%	45µM*	11µM*	?	i	19µM*	19µM*	1%	15µM*
COc1ccc(-c2ccc(C(=O)NCC3CC3)c(Cl)c2)nn1	nt	-20%[172 µM]	nt	-21%[138 µM]	nt	nt	nt	nt	nt
CC(C)C(=O)NCC1CN(Cc2ccccc2)C(=O)c2c(ccnc2-c2ccc(OCC(=O)O)cc2)O1 (centres undefined)	-17%	25µM*	5.6µM*	?	i	5.4µM*	6.1µM*	3%	4.8µM*
O=C(NCc1ccccc1F)c1ccc2c(c1)CN(Cc1ccncc1)CCO2	i	?	13µM*	-36%	i	17µM*	17µM*	5%	11µM*
O=C(c1cccc(OC(F)(F)F)c1)N1CCN(c2cc(-c3cccs3)[nH]n2)CC1	?	?	-25%	?	i	nt	nt	nt	nt
COCCN1CCCC2(CCN(c3nc(C)nc4sccc34)C2)C1=O (centres undefined)	i	-34%	?	?	i	24µM*	?	-1%	24µM*
CCOC(=O)c1ccc(NC(=O)Cn2c(N3CCC(C)CC3)nc(C)cc2=O)cc1	-21%	?	14µM*	?	i	22µM*	19µM*	4%	22µM*
O=C(c1cccs1)N1CCC(N2CC(OCC3CC3)C23CCCCC3)CC1 (centres undefined)	i	-26%	2%	-24%	i	nt	nt	nt	nt
O=C(NCc1ccc2c(c1)OCO2)c1nc(-c2cccc(C(F)(F)F)c2)c2ccccn12	-10%	?	?	-15%	i	-21%	-24%	3%	0%
CCCCNC(=O)c1cccc(-c2cc(N3CCN(C)CC3)nc(N)n2)c1	-6%	?	?	-8%	i	?	-28%	1%	?
Cc1nn(-c2ccccn2)c(C)c1[C@@H]1C=C[C@@H](NC(=O)C2CCCCC2)C1	-31%[88.5 µM]	?	-8%[70.6 µM]	?	i	nt	nt	nt	nt
O=C(NC1CCCN(c2cc(-c3ccc(F)cc3)[nH]n2)C1)c1cccnc1 (centres undefined)	?	?	-6%	-18%	?	nt	nt	nt	nt
CN1CCCC2(Cc3ccccc3CN(C(=O)Cc3cccc(Cl)c3)C2)C1 (centres undefined)	i	?	nt	?	nt	nt	nt	nt	nt
SMILES	GPT2 inh	HEK293 tox	hNpr1 antagonist	3T3 cytotox	FLuc inh	NPR1 antag cnf	Npr2 selectivity	FLuc counter	GloSensor ctrl
COc1ccc(C(=O)N2CCN(C(=O)c3nnn4c3COC(c3ccc(Cl)cc3)C4)CC2)cc1F (centres undefined)	2%	?	?	-31%	i	24µM*	27µM*	1%	22µM*
CCOc1cccc(CNC(=O)CCC2CCCN(S(=O)(=O)c3ccc(C)cc3)C2)c1 (centres undefined)	4%	?	0%	?	i	nt	nt	nt	nt
COc1ccc(-n2nc3n(c2=O)CCN(Cc2cccn2C)C3)cc1	i	?	nt	-25%	nt	?	?	?	?
COc1ccc(-c2ccnc(N[C@H]3CO[C@H]4[C@@H]3OC[C@H]4OC(=O)Nc3ccc(C(C)=O)cc3)n2)cc1	-1%	?	10µM*	-32%	i	11µM*	15µM*	1%	9.7µM*
O=C(Nc1ccc(Cl)cc1)c1nc2c(o1)CCN(Cc1ccc(F)cc1F)CC2	?	?	3.2µM*	?	i	7µM*	8.9µM*	2%[86.2 µM]	7.9µM*
COc1nccc(N2CCC(CC(=O)N3CCCN(c4ncccn4)CC3)CC2)n1	i	?	22µM*	-31%	i	24µM*	?	3%	?

Screening data deposited in PubChem by National Center for Advancing Translational Sciences (NCATS).
